Data from PubChem BioAssay AID588405 (Sanford-Burnham Center for Chemical Genomics, 2011).
Values joined by “and” are separate entries in the source; they are usually repeats but may differ in a detail not shown here. Equal values may be shown once. In all, about 360,000 compounds went through this assay and about 6,200 (1.7%) were called active.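 How the source made its calls: active means inhibition of at least 50% at 20 µM; inactive means the rest.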 The full list was thinned out, with actives kept by preference. Some structures have more than one record in an assay (separate samples or runs), and their calls can disagree.

Assay: Peg3 promoter-driven luciferase inhibitors, primary screen, cell-based, HeLa, luciferase luminescence (AID 588405)
Conditions: HeLa PEG-Prom luciferase reporter, overnight, at 20 µM, stronger effect = higher value

Structure (SMILES) | inhibition
COc1ccc(Nc2ncnc3ccc(Br)cc23)c(OC)c1 | 88.1% (active)
CC(=O)Nc1ccc(Nc2c3ccccc3nc3ccccc23)cc1 | 106% (active)
CC1(C(=O)NS(=O)(=O)c2ccc(C#N)cc2)CCN1C(=O)c1ccc(C2CCCCC2)cc1 (stereo unspecified) | -8.94% (inactive)
COc1cc(/C=C/C2=CC(C)(C)NC(=S)N2)cc(OC)c1OC | 4.8% (inactive)
CCn1c(SCC(=O)Nc2ccc(C)cc2)nc2nc3c(cc2c1=O)CCCC3 | 10.5% (inactive)
COc1cc(F)ccc1-c1cc(C(=O)NCC2CCCCC2)[nH]n1 | -33.4% (inactive)
Cc1ccccc1-c1n[nH]c(=S)n1/N=C/c1ccc(-c2ccccc2Br)o1 | 13.5% (inactive)
COc1cccc(CN(C)C(=O)CC[C@H]2O[C@@H](n3cnc4c(NC(=O)c5ccccc5)ncnc43)[C@H](O)[C@@H]2O)c1 | 4.1% (inactive)
CN1CCc2ccccc2C1Cc1ccccc1NC(=O)c1sc2ccccc2c1Cl (stereo unspecified) | -137% (inactive)
COc1ccc(CNC(=O)c2ccc(-c3cccnc3)c3ccoc23)cc1OC | 10.8% (inactive)
CCCCNc1c(-c2cccc(Sc3ccc(OC)cc3)c2)nc2ccccn12 | 92.9% (active)
Cc1ccc(Cn2c(C)c(C(=O)NCc3ccccc3C(F)(F)F)sc2=O)cc1 | 18.5% (inactive)
CC(C)Oc1cc(F)ccc1-c1cc(C(=O)Nc2ccc(F)cc2)[nH]n1 | -30.2% (inactive)
COc1ccc2[nH]c3c(c2c1)CCN1C(=O)C(CC(=O)NCCCN(C)C)C[C@H](C(=O)N2CCOCC2)[C@@]31CCC1CCCC1 (stereo partly specified) | 1.46% (inactive)
COc1cc(OC)cc(-c2sc3ccc(OC)cc3c2-c2ccc3cc[nH]c3c2)c1 | 2.15% (inactive)
O=C(COC(=O)c1ccncc1)c1ccccc1 | 3.29% (inactive)
CCOC(=O)Cc1csc(NC(=O)COc2ccc3c(C)cc(=O)oc3c2)n1 | -3.01% (inactive)
CCNC(=O)C1(C)CCCN1C(=O)c1ccc(N(C)C)cc1 (stereo unspecified) | -3.48% (inactive)
CCOC(=O)C1=C(CCc2ccccc2)NC(=O)NC1c1ccc2ccccc2c1 (stereo unspecified) | 40.3% (inactive)
COc1ccccc1-n1nnnc1S(=O)(=O)Cc1ccc(Cl)cc1 | 108% (active)
CN(CCO)c1ccc(/C=N/Nc2nncc3ccccc23)cc1 | 63.9% (active)
CC[C@H]1CN2CCc3cc(OC)c(OC)cc3[C@@H]2C[C@@H]1C[C@H]1NCCc2cc(OC)c(OC)cc21 | 95% (active)
NCCCCC(C(=O)O)N(C(=O)OCc1ccccc1)C(=O)OCc1ccccc1 (stereo unspecified) | 5.74% (inactive)
Cc1cccc(CNC(=O)c2sc(=O)n(Cc3ccccc3C)c2C)c1 | 3.15% (inactive)
Cc1cccc(NC(=O)c2nc(S(=O)(=O)Cc3ccccc3)ncc2Cl)c1 | 111% (active)
Cn1c(=O)c2c(-c3cccc(Br)c3)c(C#N)c(N)nc2n(C)c1=O | 7.56% (inactive)

Structure (SMILES) | inhibition
COc1cc(/C=N/NC(=O)c2cc(-c3ccccc3C)nc3ccccc23)cc(OC)c1O | 10.1% (inactive)
CC1=C(C(=O)N2CCOCC2)CC(CC(=O)NCCCN(C)C)C(=O)N1Cc1ccc(C(C)(C)C)cc1 (stereo unspecified) | -10.2% (inactive)
Cc1sc2ccccc2c1CNC[C@H]1O[C@@H](n2ccc(=O)[nH]c2=O)[C@H](O)[C@@H]1O | -4.81% (inactive)
CS/C(=C\C(=O)c1ccco1)Nc1ccccc1Cl | -49.5% (inactive)
OCCN1CCN(c2ncnc3c2ncn3[C@H]2CN(Cc3ccco3)C[C@@H](CO)O2)CC1 | -0.36% (inactive)
Cc1ccc(F)c(S(=O)(=O)NC(=O)C2(C)CCN2C(=O)CCc2cccs2)c1 (stereo unspecified) | -1.22% (inactive)
CCCc1nc2c([nH]1)C(c1cccnc1)C(C#N)=C(N)O2 (stereo unspecified) | -0.33% (inactive)
Cc1cccc(C)c1NC(=O)CN1CCN(c2ccc(F)cc2)CC1 | 5.77% (inactive)
CC12CCC(=O)C=C1CCC1C2C(O)CC2(C)C1CCC2(O)C(O)CO (stereo unspecified) | 10.9% (inactive)
Nc1nonc1-n1nnc(C(=O)N/N=C\c2ccncc2)c1CN1CCCCC1 | 23.4% (inactive)
CCCNC(=O)C1(C)CCCN(C(=O)c2cccc(OC(C)=O)c2C)C1 (stereo unspecified) | -1.66% (inactive)
NC(c1csc(NC(=O)Nc2ccccc2Oc2ccccc2)n1)c1ccccc1Cl (stereo unspecified) | 58.1% (active)
O=C(CSc1nnc(COc2ccc(Cl)cc2)n1Cc1ccco1)N1CCNC1=O | 6.82% (inactive)
COc1cccc(-c2sc3ccc(OC)cc3c2-c2ccc(OCCN3CCCCC3)cc2)c1 | 87.9% (active)
COc1cccc(C(O)c2ncc(-c3ccc4ccccc4c3)[nH]2)c1 (stereo unspecified) | -68.4% (inactive)
Cc1cccc(N2C(=O)SC(SC(=Nc3ccccc3)Nc3ccccc3)C2=O)c1 (stereo unspecified) | -30% (inactive)
Cc1cccc(CN2CCN(C3CN(Cc4ccccc4)S(=O)(=O)C3)CC2)c1 (stereo unspecified) | 24.2% (inactive)
COc1ccc(-c2[nH][nH]c(=O)c2NC(=O)c2ccc([N+](=O)[O-])cc2)cc1 | 9.48% (inactive)
COc1ccc2sc(-c3ccccc3OC)c(-c3ccc(OCCN4CCCC4)cc3)c2c1 | 34.9% (inactive)
C=CCc1cccc2cc(C(=O)N3CCN(C(=O)OCC)CC3)c(=O)oc12 | 22.4% (inactive)
C=CC[C@@H](CC(=O)N[C@@H](CO)Cc1ccccc1)C(=O)N[C@H](COC(=O)[C@H](CC=C)CC(=O)OC(C)(C)C)Cc1ccccc1 | 59.8% (active)
Cc1csc(=O)n1CC(=O)OCC(=O)N(CC(C)C)c1c(N)n(Cc2ccccc2)c(=O)[nH]c1=O | -11.2% (inactive)
COc1cc(NC(=O)c2cncc(-c3ccc(C#N)cc3)c2)cc(C(=O)Nc2cccc(C(F)(F)F)c2)c1 | 22% (inactive) and 56% (active)
Brc1ccc(-c2noc(-c3ccccc3)n2)o1 | -291% (inactive)
CN1OC[C@@H]2CN(S(=O)(=O)c3cccc4ccccc34)[C@H](c3ccc(N4CCCCC4)cc3)C[C@@H]21 | -9.16% (inactive)
